# Compounds without any hit were thinned out: in the full panel of roughly 83,000, 20% have a hit.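 The endpoint reported here, percent growth, reads 100 for growth as untreated, 0 for no net growth and -100 for all cells dead.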 Unmarked numbers belong to inactive results. Activity calls are given as the source filed them. How the source made its calls: active means growth percent below 10; inactive means the rest.
# Experiments:
# Assay in all cases: NCI-60 one-dose screen, 48 h (100 = growth as untreated, 0 = no growth, -100 = all killed)
# Conditions in all cases: 10 µM unless noted
# [1] = tested on: NCI-H23 lung
# [2] = tested on: NCI-H226 lung
# [3] = tested on: NCI-H322M lung
# [4] = tested on: HOP-62 NSCLC
# [5] = tested on: NCI-H460 lung
# [6] = tested on: HOP-92 NSCLC
# [7] = tested on: NCI-H522 lung
# [8] = tested on: A549/ATCC NSCLC
# [9] = tested on: 786-0 renal
# [10] = tested on: COLO 205 colon
# [11] = tested on: DU-145 prostate
# [12] = tested on: K-562 leukemia
# [13] = tested on: MALME-3M melanoma
# [14] = tested on: MDA-MB-231 breast
# [15] = tested on: RXF 393 renal
# [16] = tested on: SF-268 CNS
# [17] = tested on: SF-295 CNS
# [18] = tested on: SF-539 CNS
# [19] = tested on: UACC-257 melanoma
# [20] = tested on: M14 melanoma
SMILES,growth [1],growth [2],growth [3],growth [4],growth [5],growth [6],growth [7],growth [8],growth [9],growth [10],growth [11],growth [12],growth [13],growth [14],growth [15],growth [16],growth [17],growth [18],growth [19],growth [20]
Oc1ccc(CCC2CCNc3ccccc32)cc1 (stereo not drawn),65.3%,62.8%,91.1%,75.8%,83.8%,49.3%,68.8%,52.1%,82.2%,93.4%,93.4%,69.7%,98.8%,86.2%,81.5%,83.1%,75.2%,75.7%,,
CCOC(=O)CO,104%,99.8%,98.2%,104%,106%,95.6%,97%,102%,105%,117%,120%,97.4%,87%,109%,93.7%,115%,103%,119%,102%,104%
O=C(O)c1ccccc1Cc1ccc2c(c1)CCCC2,100%,92.5%,99.2%,111%,106%,107%,98.3%,94.9%,107%,112%,118%,106%,108%,95%,105%,99.5%,116%,110%,100%,110%
O=C(Oc1ccccc1Cl)c1ccc(Cl)cc1Cl,101%,102%,107%,87.9%,102%,103%,98.8%,89.3%,95.9%,104%,110%,99.6%,103%,98.3%,102%,105%,95.1%,95.6%,94.3%,98.1%
CC(=O)/C(C)=N\OC(=O)Nc1ccccc1,93.8%,104%,101%,94.8%,107%,92.9%,98.3%,103%,100%,96.4%,104%,98.4%,104%,99.3%,125%,101%,101%,95.3%,98.7%,101%
O=[N+]([O-])c1c(O)c(CNCCCO)cc(CNCCCO)c1O,106%,101%,99.5%,106%,119%,90.8%,121%,95.4%,118%,120%,132%,95.9%,109%,99.8%,99.7%,118%,106%,94.6%,108%,107%
CCC(=O)Oc1ccc2ccccc2c1,100%,90.2%,103%,81%,99.9%,86.1%,99.5%,99.4%,96.9%,102%,113%,107%,93.7%,90.2%,105%,97.5%,101%,96.8%,96.6%,92.2%
C=C(OC(C)=O)c1ccccc1,97.1%,107%,113%,85.5%,102%,87.5%,88.5%,86.7%,104%,109%,113%,83%,108%,103%,113%,102%,105%,108%,83.7%,97.3%
CC(=O)Nc1ncc(S(=O)(=O)c2ccc([N+](=O)[O-])cc2)s1,117%,105%,113%,93.2%,113%,110%,94.3%,103%,98%,106%,113%,99.3%,118%,123%,115%,100%,112%,113%,104%,97.3%
ClCc1cccc2c(CCl)cccc12,61.5%,74.9%,-4.83% (active),54.5%,16.7%,89.4%,79.4%,57.7%,-74.3% (active),77.9%,32.6%,79.2%,90.6%,92.3%,61%,64.3%,58.6%,61.6%,70%,25.8%
CC12CCC3c4ccc(O)cc4CCC3C1CCC2=O (stereo not drawn),104%,97%,113%,98.1%,105%,104%,70%,92.3%,94.5%,103%,112%,93.9%,113%,83.5%,103%,99%,112%,96.6%,93.8%,102%
CCCC1OC(c2ccco2)OCC1CC (stereo not drawn),96.8%,111%,102%,105%,113%,105%,80.5%,87.5%,105%,106%,104%,105%,118%,102%,136%,101%,105%,106%,93.1%,102%
CC(=O)NC(CCC(=O)c1ccccc1)C(=O)O (stereo not drawn),101%,91.1%,98.5%,76.2%,102%,97.6%,90.2%,63.3%,87.9%,108%,107%,108%,96.6%,107%,105%,101%,101%,91.2%,76.7%,90.9%
CC1(C)CC(=O)C=C(N)C1,88.1%,103%,106%,103%,121%,109%,89.6%,94.8%,106%,134%,128%,146%,155%,104%,94.4%,110%,98.7%,127%,87.2%,102%
C=CCC(OC(C)=O)c1ccc(C(C)C)cc1 (stereo not drawn),108%,106%,120%,109%,106%,86.7%,86.6%,92.3%,108%,122%,118%,108%,124%,122%,113%,110%,126%,104%,105%,114%
CCOC(=O)C(C#N)=C1CCN(C)CC1,94.3%,111%,107%,104%,111%,97.9%,105%,101%,110%,108%,123%,116%,124%,119%,115%,102%,103%,105%,93.9%,105%
O=C(Nc1c(Cl)cc(Cl)cc1Cl)ON=C1CCCCC1,104%,99.4%,106%,100%,111%,132%,95.2%,99.2%,99.8%,126%,94.9%,105%,101%,101%,116%,91.7%,102%,97.4%,102%,111%

SMILES,growth [1],growth [2],growth [3],growth [4],growth [5],growth [6],growth [7],growth [8],growth [9],growth [10],growth [11],growth [12],growth [13],growth [14],growth [15],growth [16],growth [17],growth [18],growth [19],growth [20]
CN(C)c1ccc(O)c2c1CC1CC3C(N(C)C)C(=O)C(C(N)=O)=C(O)C3(O)C(=O)C1=C2O (stereo not drawn),51.1%,71%,38.7%,55%,29.1%,21.7%,35.6%,21.3%,45.3%,56.3%,49%,45.2%,46.8%,66.3%,46.3%,46.1%,11.8%,41.6%,48.4%,42.1%
Nc1ccn(C2CC(N)C(CO)O2)c(=O)n1 (stereo not drawn),80.1%,85.1%,96.6%,69.1%,34.5%,95.7%,77.9%,75.6%,94.1%,97.7%,51.2%,83.9%,79.2%,94.4%,128%,102%,82.4%,76.3%,96%,66.2%
CCCCCCCCCCCCCC/C=C\C(CC(=O)O)C(=O)O (stereo not drawn),108%,109%,117%,105%,106%,106%,107%,103%,103%,97.7%,110%,154%,123%,102%,117%,103%,110%,108%,107%,103%
Cc1onc(-c2c(F)cccc2Cl)c1-c1ncc(-c2ccc(Br)cc2)o1,42.1%,73.1%,61.9%,59.3%,4.75% (active),61.3%,41.9%,41.7%,10.7%,49.6%,50%,24%,45.2%,52.3%,58.7%,43.1%,36.4%,39.6%,23.7%,54.3%
O=C1Nc2ccccc2/C1=C\c1ccccc1O,82.6%,93.2%,80.5%,87.9%,98.7%,46.6%,61.6%,114%,98.8%,124%,88.6%,73.1%,78%,83.6%,106%,89.7%,96.6%,88.7%,94%,85.6%
O=[N+]([O-])c1ccc(-c2nc(N(CCO)CCO)c3ccccc3n2)o1,-64.9% (active),-24.7% (active),-31% (active),-20.7% (active),-41.6% (active),-44.8% (active),-54% (active),-0.496% (active),-40.4% (active),-87.1% (active),-22.8% (active),4.2% (active),-74.5% (active),-6.61% (active),-87.1% (active),-16.2% (active),-32.1% (active),-48.9% (active),-36.3% (active),-90% (active)
CCCCCCCCCCCCSC1=C(Cl)C(=O)C(OC)=C(OC)C1=O,43.7%,74.6%,75.8%,75.2%,18.2%,57.9%,-63.3% (active),29.4%,65.6%,55.4%,60.2%,28.2%,12.5%,55.5%,34.1%,46.1%,38.3%,41.5%,26.8%,64.1%
CC1(C)OC(=O)CC1=O,98.6%,76.1%,108%,97.9%,104%,81.2%,86.4%,69%,98.4%,99.6%,109%,92.2%,105%,104%,103%,103%,106%,102%,89.4%,93.9%
Cc1ccc(C2CCCCC2)cc1Br,105%,97.7%,99.2%,91.3%,108%,95%,91.3%,89.4%,96.4%,101%,105%,100%,100%,97.4%,105%,99.5%,95.5%,101%,88.8%,98.6%
C=CC(C)C(C)(C)O (stereo not drawn),108%,98.8%,98.3%,102%,102%,105%,94.4%,94.6%,89.4%,110%,105%,94%,107%,103%,105%,95.3%,102%,105%,109%,102%
Nc1ncc([N+](=O)[O-])cn1,102%,103%,95%,103%,111%,93.7%,71.2%,90.1%,105%,119%,104%,108%,103%,98.4%,110%,98.4%,105%,105%,84.7%,100%
Cc1ccc([N+](=O)[O-])c(C)n1,108%,106%,101%,106%,112%,84.2%,98.9%,105%,114%,111%,114%,114%,100%,117%,128%,98.6%,97.7%,89.5%,98.1%,110%
CCCNS(=O)(=O)c1ccc(Cl)cc1,104%,113%,93.6%,86.6%,103%,104%,96.6%,94.5%,97.6%,102%,109%,104%,105%,102%,114%,106%,87.8%,98.1%,101%,101%
CCCc1cccc(CCC)c1NC(=O)Nc1cc(Cl)cc(Cl)c1,101%,98.1%,96.8%,104%,118%,98.8%,85.7%,93.8%,93.9%,120%,107%,100%,87.5%,90.2%,116%,94.9%,109%,92.4%,86%,101%
CC(=O)OCC1CCC(COC(C)=O)CC1 (stereo not drawn),95.5%,105%,96.6%,90.8%,110%,125%,67.4%,79.7%,95.3%,120%,102%,104%,104%,119%,106%,95.1%,99%,104%,82.9%,111%
C=CCc1cc(OC)c(O)c(OC)c1,105%,93.8%,124%,97.4%,108%,105%,92.2%,83.9%,102%,105%,107%,119%,95.1%,104%,119%,97%,97.3%,92.1%,101%,101%

# — PubChem BioAssay (NCI)
